# According to PubChem BioAssay (Tox21):
# Inconclusive results are not listed. A call without a number means that no potency is given here. Values without a mark were called inactive. Activity calls are given as the source filed them. Unless noted, calls follow the shape of the dose curve; as a rule, active = well fitted curve in the direction sought with a large enough effect in the repeat runs; inconclusive = weak or mixed curves; inactive = no such curve, though single readings can be large; an effect the other way counts as inactive or inconclusive.
# Legend:
# [1] = qHTS assay to identify small molecule antagonists of the vitamin D receptor (VDR) signaling pathway - cell viability counter screen (AID 743225); also: nearly all actives have a fitted effect of over 50% in size
# How it was run: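 Parallel cytotoxicity test: VDR-UAS-bla HEK 293T, 3 nM (final) 1-alpha,25-dihydroxyvitamin D3 with test compound, 16 h, 37C. Endpoint is CellTiter-Glo luminescence in the same wells.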
# [2] = qHTS assay to identify small molecule agonists of the NFkB signaling pathway - cell viability counter screen (AID 1159515; calls by dose curve; also: series mostly up to about 61 µM; nearly all actives have a fitted effect of over 55% in size)
# How it was run: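 Parallel cytotoxicity counter screen in ME-180 cells carrying an NFkB-response-element beta-lactamase reporter, 2,000 cells/well. Compound exposure lasted 5 hr at 37 C, 5% CO2. Cell viability was quantified by CellTiter-Glo luminescence.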
# [3] = qHTS assay to identify small molecule agonists of the endoplasmic reticulum stress response signaling pathway (AID 1159516; active = well fitted activation curve with a large enough effect in the signal ratio in the repeat runs, not every such curve was filed as active; the % refers to the signal ratio)
# How it was run: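 Using a HeLa line with an ESRE-driven beta-lactamase gene, agonist activity was measured by FRET substrate fluorescence (460 and 530 nm emission) after cells were treated with compounds for 5 hr at 37 C and 5% CO2.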
# [4] = qHTS assay to identify small molecule agonists of the endoplasmic reticulum stress response signaling pathway - cell viability counter screen (AID 1159517; calls by dose curve;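 also: HeLa cells carrying an ER stress response element beta-lactamase reporter; series mostly up to about 61 µM; nearly all actives have a fitted effect of over 50% in size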)
# How it was run: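 ESRE-bla HeLa cells (1,500/well) were plated overnight at 37 C and exposed to compounds for 5 hr. After the 2 hr beta-lactamase substrate read, CellTiter-Glo went into the same wells, and luminescence was read after 30 min at room temperature.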
# [5] = qHTS assay to identify small molecule antagonists of the retinoid-related orphan receptor gamma (ROR-gamma) signaling pathway - cell viability counter screen (AID 1159520); also: nearly all actives have a fitted effect of over 50% in size
# How it was run: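 Cytotoxicity was read from cellular ATP (CellTiter-Glo luminescence) after 16 hr at 37 C with 1 uM doxycycline induction. The inducer was added 2 hr after compound transfer to Tet-on ROR gamma CHO cells.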
# [6] = target: Nuclear receptor ROR-gamma (Homo sapiens) (UniProt P51449); test: qHTS assay to identify small molecule antagonists of the retinoid-related orphan receptor gamma (ROR-gamma) signaling pathway (AID 1159521;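 also: CHO cells with doxycycline inducible ROR-gamma driving an RORE luciferase reporter; top concentration of the series differs between compounds; nearly all actives have a fitted effect of over 50% in size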)
# How it was run: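 Decreased RORE-driven luciferase luminescence indicates antagonism. Tet-on RORγ CHO cells received compound, then 1 uM final doxycycline 2 h later; signal read after 16 h incubation.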
# [7] = qHTS assay to identify small molecule agonists of the AP-1 signaling pathway - cell viability counter screen (AID 1159525; calls by dose curve; also: nearly all actives have a fitted effect of over 55% in size)
# How it was run: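 Intracellular ATP by Cell Titer Glo luminescence (30 min, RT) in the same ME-180 AP-1-bla wells after the 5 h compound exposure at 37 °C. Normalised to tetra n-octyl ammonium bromide and DMSO controls.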
# [8] = qHTS assay to identify small molecule agonists of the AP-1 signaling pathway (AID 1159526; calls by dose curve)
# [9] = target: Retinoic acid receptor RXR-alpha (Homo sapiens) (UniProt P19793); test: qHTS assay to identify small molecule agonists of the RXR signaling pathway (AID 1159527; calls by dose curve; also: nearly all actives have a fitted effect of over 35% in size)
# How it was run: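 16 hr incubation of compound-treated RXR-alpha-UAS-bla HEK 293T cells (2% charcoal-stripped FBS, 37 C) preceded a 2 hr room-temperature LiveBLAzer FRET substrate step and blue/green fluorescence measurement.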
# [10] = qHTS assay to identify small molecule agonists of the RXR signaling pathway - cell viability counter screen (AID 1159529); also: nearly all actives have a fitted effect of over 50% in size; also: potency is read from the fitted curve at half-maximal effect;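 as to activity change, negative = cytotoxicity: HEK 293T cells carrying an RXR-alpha UAS beta-lactamase reporter; series mostly up to about 77 µM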
# How it was run: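 In this parallel viability measure, GeneBLAzer RXR-alpha HEK 293T cells (2% charcoal-stripped FBS) were given a 5 hr preincubation, treated with compounds 16 hr at 37 C, and read by CellTiter-Glo luminescence.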
# [11] = qHTS assay to identify small molecule antagonists of the retinoid acid receptor (RAR) signaling pathway - cell viability counter screen (AID 1159551); also: nearly all actives have a fitted effect of over 35% in size
# How it was run: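 ATP-based viability, C3RL4 cells, 6 h at 37 C with 1 uM final retinol co-added after compound; luminescence read 30 min post CellTiter-Glo, RT.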
# [12] = qHTS assay to identify small molecule antagonists of the retinoic acid receptor (RAR) signaling pathway (AID 1159552; also: nearly all actives have a fitted effect of over 50% in size)
# How it was run: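 C3RL4 RARE-luc cells, overnight plating; retinol 1 uM final added right after compound; 6 hr 37 C; luciferase read at 30 min RT.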
# [13] = qHTS assay to identify small molecule agonists of the retinoic acid receptor (RAR) signaling pathway (AID 1159553)
# How it was run: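 Quantitative high-throughput format: the Tox21 10K library was tested on C3RL4 RARE-luciferase cells for 6 hr at 37 C and 5% CO2, with luminescence measured after a 30 min room-temperature reagent step.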
# [14] = qHTS assay to identify small molecule antagonists of the estrogen related receptor (ERR) signaling pathway from Tox21 library - cell viability counter screen (AID 1224834); also: nearly all actives have a fitted effect of over 30% in size
# How it was run: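 Compounds in DMSO were pinned onto ERR cells that had been incubated for 6 h, and the plates were held at 37 C for 17.5 h. CellTiter-Fluor reagent was then added and fluorescence was measured after 30 min.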
# [15] = target: Luciferin 4-monooxygenase (Photinus pyralis) (UniProt P08659); test: qHTS assay to identify small molecule inhibitors of firefly luciferase (AID 1224835); also: series mostly up to about 120 µM; nearly all actives have a fitted effect of over 25% in size
# How it was run: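 Inhibition of purified Photinus luciferase is measured by luminescence. Substrate levels (D-luciferin, ATP) sit at their KM values. Each compound is tested in a concentration series.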
# [16] = qHTS assay to identify small molecule agonists of the constitutive androstane receptor (CAR) signaling pathway - cell viability counter screen (AID 1224836); also: series mostly up to about 92 µM; nearly all actives have a fitted effect of over 45% in size
# How it was run: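 Using CellTiter-Fluor, viability of HepG2 cells harbouring hCAR and CYP2B6-2.2kb was measured following 23 h incubation with a 15-concentration compound series plus PK11195 (0.75 uM final).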
# [17] = qHTS assay to identify small molecule antagonists of the constitutive androstane receptor (CAR) signaling pathway - cell viability counter screen (AID 1224837); also: series mostly up to about 92 µM; nearly all actives have a fitted effect of over 45% in size
# How it was run: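 Cells are seeded, rested 4 hr at 37 C/5% CO2, dosed with compound (15-point series) and 50 nM CITCO, incubated a further 23 hr, and then CellTiter-Fluor reagent is added before fluorescence is read. The line is HepG2 with stable hCAR and CYP2B6-2.2kb.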
# [18] = target: Nuclear receptor subfamily 1 group I member 3 (Homo sapiens) (UniProt Q14994); test: qHTS assay to identify small molecule agonists of the constitutive androstane receptor (CAR) signaling pathway (AID 1224839);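 also: HepG2 cells stably carrying human CAR and a CYP2B6 luciferase reporter; series mostly up to about 92 µM; nearly all actives have a fitted effect of over 15% in size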
# How it was run: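 Double-stable HepG2 cells (hCAR, CYP2B6-2.2kb) seeded 4 h before compound addition. Exposure 24 h with 0.75 uM PK11195 final. Luciferase detected by ONE-Glo.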
# [19] = qHTS assay to identify small molecule antagonists of the estrogen related receptor signaling pathway with the pleiotropic PPARgamma coactivator (PGC) from Tox21 10K library - cell viability counter screen (AID 1224840; active = well fitted cell-killing curve with a large enough effect in the repeat runs, not every such curve was filed as active; also: nearly all actives have a fitted effect of over 40% in size)
# How it was run: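 Cell viability is measured by CellTiter-Fluor fluorescence in PGC/ERR cells that receive compounds after a 6-hour attachment period and are then incubated 17.5 hours at 37 C.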
# Sequence of Luciferin 4-monooxygenase (Photinus pyralis) (P08659 whole entry, looked up): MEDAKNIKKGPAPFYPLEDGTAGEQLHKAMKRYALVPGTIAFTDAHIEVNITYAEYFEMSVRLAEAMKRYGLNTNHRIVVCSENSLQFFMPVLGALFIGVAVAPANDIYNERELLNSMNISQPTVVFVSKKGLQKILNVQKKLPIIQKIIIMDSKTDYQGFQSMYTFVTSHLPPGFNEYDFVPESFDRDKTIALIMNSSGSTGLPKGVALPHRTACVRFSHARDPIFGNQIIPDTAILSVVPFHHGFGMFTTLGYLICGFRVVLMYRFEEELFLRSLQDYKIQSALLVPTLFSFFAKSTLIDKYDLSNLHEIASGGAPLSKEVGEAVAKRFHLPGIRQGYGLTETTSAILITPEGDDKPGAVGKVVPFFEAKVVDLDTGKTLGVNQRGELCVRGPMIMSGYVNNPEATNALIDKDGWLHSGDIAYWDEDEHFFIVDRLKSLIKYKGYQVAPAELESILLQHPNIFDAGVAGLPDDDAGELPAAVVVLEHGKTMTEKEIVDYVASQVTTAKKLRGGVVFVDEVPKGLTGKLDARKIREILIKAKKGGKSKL
# Sequence of Nuclear receptor subfamily 1 group I member 3 (Homo sapiens) (Q14994 whole entry, looked up): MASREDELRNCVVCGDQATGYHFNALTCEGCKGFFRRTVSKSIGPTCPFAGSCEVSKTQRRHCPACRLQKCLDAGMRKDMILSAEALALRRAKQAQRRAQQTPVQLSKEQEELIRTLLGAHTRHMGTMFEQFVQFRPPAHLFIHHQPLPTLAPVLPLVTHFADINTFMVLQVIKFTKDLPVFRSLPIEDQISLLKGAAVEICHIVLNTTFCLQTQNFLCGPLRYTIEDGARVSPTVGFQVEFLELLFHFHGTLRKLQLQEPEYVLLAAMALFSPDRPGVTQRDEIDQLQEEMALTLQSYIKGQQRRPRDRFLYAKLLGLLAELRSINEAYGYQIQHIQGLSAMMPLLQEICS
# Sequence of Retinoic acid receptor RXR-alpha (Homo sapiens) (P19793 whole entry, looked up): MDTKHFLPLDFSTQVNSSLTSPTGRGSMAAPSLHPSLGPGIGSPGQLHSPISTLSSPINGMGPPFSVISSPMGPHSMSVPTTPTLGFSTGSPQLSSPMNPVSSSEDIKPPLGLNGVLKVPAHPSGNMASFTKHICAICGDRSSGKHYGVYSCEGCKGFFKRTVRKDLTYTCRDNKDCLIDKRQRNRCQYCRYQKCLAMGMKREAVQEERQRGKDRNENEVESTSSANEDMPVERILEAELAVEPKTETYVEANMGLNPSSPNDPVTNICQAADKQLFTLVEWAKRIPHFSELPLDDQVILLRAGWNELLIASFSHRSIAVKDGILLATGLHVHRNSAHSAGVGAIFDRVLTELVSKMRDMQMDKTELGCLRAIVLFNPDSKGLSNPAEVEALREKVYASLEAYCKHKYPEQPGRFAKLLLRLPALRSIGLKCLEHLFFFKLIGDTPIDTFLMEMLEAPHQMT
structure (smiles),measurement,setting,value
CC(O)CCCCn1c(=O)c2c(ncn2C)n(C)c1=O (stereo not given),outcome,[1],inactive
same,outcome,[2],inactive
same,Potency,[3],inactive
same,outcome,[4],inactive
same,outcome,[5],inactive
same,outcome,[6],inactive
same,outcome,[7],inactive
same,Potency,[8],inactive
same,Potency,[9],inactive
same,Potency,[10],inactive
same,outcome,[11],inactive
same,outcome,[12],inactive
same,Potency,[13],inactive
same,outcome,[14],inactive
same,Potency,[15],inactive
same,outcome,[16],inactive
same,outcome,[17],inactive
same,Potency,[18],inactive
same,outcome,[19],inactive
C=CCCCCCCCCOC(C)=O,outcome,[2],inactive
same,Potency,[3],inactive
same,outcome,[4],inactive
same,outcome,[5],inactive
same,outcome,[6],inactive
same,outcome,[7],inactive
same,Potency,[8],inactive
same,Potency,[9],inactive
same,Potency,[10],inactive
same,outcome,[11],inactive
same,outcome,[12],inactive
same,Potency,[13],inactive
same,outcome,[14],inactive
same,Potency,[15],inactive
same,outcome,[16],inactive
same,outcome,[17],inactive
same,outcome,[19],inactive
CCO[Si](CC(C)C)(OCC)OCC,outcome,[2],inactive
same,Potency,[3],inactive
same,outcome,[4],inactive
same,outcome,[5],inactive
same,outcome,[6],inactive
same,outcome,[7],inactive
same,Potency,[8],inactive
same,Potency,[9],inactive
same,Potency,[10],inactive
same,outcome,[11],inactive
same,outcome,[12],inactive
same,Potency,[13],inactive
same,outcome,[14],inactive
same,Potency,[15],inactive
same,outcome,[16],inactive
same,outcome,[17],inactive
same,outcome,[19],inactive
CN(C)CCCN(C)C,"activity, negative = cytotoxic",[2],0.193% [at 6.95 µM]
same,activation,[3],3.45% [at 6.95 µM]
same,"activity change, negative = cytotoxicity",[4],19.8% [at 6.95 µM]
same,"activity, negative = cytotoxicity",[5],11.1% [at 8.39 µM]
same,"activity change, negative = inhibition",[6],-7.64% [at 8.39 µM]
same,"viability change, negative = cytotoxic",[7],-0.503% [at 6.97 µM]
same,activation,[8],-5.98% [at 6.97 µM]
same,activation,[9],4.65% [at 6.98 µM]
same,"activity change, negative = cytotoxicity",[10],-1.24% [at 6.97 µM]
same,"activity change, negative = cytotoxicity",[11],-1.41% [at 8.39 µM]
same,"activity, negative = inhibition",[12],0.227% [at 8.39 µM]
same,activation,[13],0.0534% [at 8.36 µM]
same,"viability change, negative = cytotoxic",[14],0.808% [at 8.39 µM]
same,"activity change, negative = inhibition",[15],2.53% [at 10.5 µM]
same,"viability change, negative = cytotoxic",[16],-1.97% [at 8.39 µM]
same,"activity change, negative = cytotoxicity",[17],1.66% [at 8.39 µM]
same,activation,[18],-0.471% [at 8.39 µM]
same,"viability change, negative = cytotoxic",[19],4.04% [at 8.39 µM]
C=C(C)C(=O)OCCOC1CC2CC1C1C=CCC21 (stereo not given),outcome,[1],inactive
same,outcome,[2],inactive
same,Potency,[3],inactive
same,outcome,[4],inactive
same,outcome,[5],inactive
same,outcome,[6],inactive
same,outcome,[7],inactive
same,Potency,[8],inactive
same,Potency,[9],inactive
same,Potency,[10],inactive
same,outcome,[11],inactive
same,outcome,[12],inactive
same,Potency,[13],inactive
same,outcome,[14],inactive
same,Potency,[15],inactive
same,outcome,[16],inactive
same,outcome,[17],inactive
same,Potency,[18],inactive
same,outcome,[19],inactive
Cc1ccc(O)c([N+](=O)[O-])c1,outcome,[1],inactive
same,outcome,[2],inactive
same,Potency,[3],inactive
same,outcome,[4],inactive
same,outcome,[5],inactive
same,outcome,[6],inactive
same,outcome,[7],inactive
same,Potency,[8],inactive
same,Potency,[9],inactive
same,Potency,[10],24.8 µM (active)
same,outcome,[11],inactive
same,outcome,[12],inactive
same,Potency,[13],inactive
same,outcome,[14],inactive
same,Potency,[15],inactive
same,outcome,[16],inactive
same,outcome,[17],inactive
same,Potency,[18],inactive
same,outcome,[19],inactive
COCCCOc1cc(C[C@@H](C[C@H](N)[C@@H](O)C[C@H](C(=O)NCC(C)(C)C(N)=O)C(C)C)C(C)C)ccc1OC,outcome,[2],inactive
same,Potency,[3],inactive
same,outcome,[4],inactive
same,outcome,[5],inactive
same,outcome,[6],inactive
same,outcome,[7],inactive
same,Potency,[8],inactive
same,Potency,[9],inactive
same,Potency,[10],inactive
same,outcome,[11],inactive
same,outcome,[12],inactive
same,Potency,[13],inactive
same,outcome,[14],inactive
same,Potency,[15],inactive
same,outcome,[16],inactive
same,outcome,[17],inactive
same,outcome,[19],inactive
Cc1cc2c(cc1CC(=O)c1sccc1S(=O)(=O)Nc1onc(C)c1Cl)OCO2,outcome,[1],inactive
same,outcome,[2],inactive
same,Potency,[3],inactive
same,outcome,[4],inactive
same,outcome,[5],inactive
same,outcome,[6],inactive
same,outcome,[7],inactive
same,Potency,[8],inactive
same,Potency,[9],inactive
same,Potency,[10],inactive
same,outcome,[11],inactive
same,outcome,[12],inactive
same,Potency,[13],inactive
same,outcome,[14],inactive
same,Potency,[15],inactive
same,outcome,[16],inactive
same,outcome,[17],inactive
same,Potency,[18],inactive
same,outcome,[19],inactive
